The values below come from PubChem BioAssay (NCATS).

SMILES strings stand for the structures. Inconclusive results are not listed. Unmarked numbers belong to inactive results. Active and inactive are the calls of the source. Calls come from the whole dose curve; as a rule, active = well fitted inhibition curve with a large enough effect; inconclusive = small, poorly fitted or top-dose-only effect; inactive = no such curve, though single readings can be large or run the other way.
% is set by controls: 0 for no effect and ±100 for the full control effect.

The experiment relates to Zika virus NS2B-NS3 protease (linked construct). The experiment can be described thus: Primary screen NINDS Rhodamine qHTS for Zika virus inhibitors (AID 1347160). Note: nearly all actives have a fitted effect of over 55% in size. The note with it: purified NS2B-NS3 protease, Rhodamine110 substrate fluorescence; series mostly up to 57.1 µM; activity change, negative = inhibition: at the top concentration. In short, it runs like this:
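Each compound, titrated, sat 15 min with 25 nM linked protease before 1.5 microM Rhodamine110 substrate went in. Fluorescence gain over the next 15 min, in pH 8.0 Tris with Tween 20, gave Hill-fitted curves.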
Background: Quantitative high-throughput screening tests each substance at several concentrations.
As for `CC1(C)CCCC2(C)C1CC(=O)C13CC(CCC12)C(O)(CO)C3` (stereo not given), the “activity change, negative = inhibition” value was -18.5% [at 33.1 µM].

With `CC1CCC2(CO)C(C(=O)O)=CCCC2C1(C)CCc1ccoc1` (stereo not given), the “activity change, negative = inhibition” value was -13.3% [at 33.1 µM].

With `O=C(/C=C/c1ccc(O)cc1)N[C@@H](Cc1ccc(O)cc1)C(=O)O`, the “outcome” value is “inactive [at 33.1 µM]”.

On to `CC1OC(OC2C(CO)OC(OCC3OC(OC(=O)C45CCC(C)(C)CC4C4=CCC6C7(C)CCC(OC8OC(CO)C(O)C(OC9OC(CO)C(O)C(O)C9O)C8O)C(C)(C)C7CCC6(C)C4(C)CC5)C(O)C(O)C3O)C(O)C2O)C(O)C(O)C1OC1OC(CO)C(O)C(O)C1O` (stereo not given), for which the outcome is “inactive [at 10.7 µM]”.

Take `Cc1cc2c(c(=O)[nH]1)OC(C(O)CC(C)C)O2` (stereo not given): the “activity change, negative = inhibition” value is -18.4%.

As to `COC(=O)C1=CO[C@@H](O[C@@H]2O[C@H](CO[C@@H]3O[C@H](COC(=O)/C=C/c4cc(OC)c(O)c(OC)c4)[C@@H](O)[C@H](O)[C@H]3O)[C@@H](O)[C@H](O)[C@H]2O)[C@@H]2C(CO)=CC[C@H]12`, the “activity change, negative = inhibition” value is -2.01% [at 15.1 µM].

Turning to `Cc1csc(NC(=O)c2ccc(COc3cccc(Cl)c3)o2)n1`, the “activity change, negative = inhibition” value was 79.3%.

Turning to `CC1CC2OC3(OC2C(C)(C)O)C1C1(C)CCC24CC25CCC(O[C@@H]2OC[C@@H](O)[C@H](O)[C@H]2O)C(C)(C)C5CC=C4C1(C)C3O` (stereo not given in full), the “activity change, negative = inhibition” value is -5.56% [at 15.1 µM].

Consider `CCCn1c(=O)c2[nH]c(-c3ccc(OCC(=O)O)cc3)nc2n(CCC)c1=O`, for which the result was inactive.

As to `CC1=CC(=O)C2(OC3OC(C)C(O)C(OC(=O)/C=C/c4ccccc4)C3O)C=COC(OC3OC(CO)C(O)C(O)C3O)C12` (stereo not given), the “activity change, negative = inhibition” value is -15.7% [at 15.1 µM].

With `CCCCNc1ncc2c(-c3ccc(F)cc3)nn(CC3CCC(N)CC3)c2n1` (stereo not given), the “activity change, negative = inhibition” value is 379% [at 33.1 µM].

As for `Cc1cc(C(N)=O)ccc1-n1c(CCC(=O)O)ccc1-c1ccc(-n2ccnc2)cc1`, the “activity change, negative = inhibition” value was -18.2%.

Take `C[C@@H]1CCC/C=C/[C@H]2CC(=O)C[C@@H]2[C@@H](O)/C=C/C(=O)O1`: the “activity change, negative = inhibition” value was -16.2%.

Regarding `C=C1C(=O)O[C@H]2C1[C@H](OC(=O)/C(=C/CO)COC(=O)/C(C)=C/CO)CC(=C)[C@@H]1CC(=O)[C@@H](C)[C@@H]12` (stereo not given in full), the “outcome” value is “inactive [at 33.1 µM]”.

For the molecule `C=C(C)C(=O)OC1CC2(C)OC(=CC2=O)C(=C)CC2OC(=O)C(COC)C12` (stereo not given), the “activity change, negative = inhibition” value was -6.82% [at 33.1 µM].

For the molecule `C/C=C/c1ccc2oc(-c3ccc(O)c(OC)c3)c(C)c2c1`, the “activity change, negative = inhibition” value is -18.8%.

Regarding `C=CCC1=C[C@]2(OC)[C@H](C)[C@@H](c3ccc(O)c(OC)c3)O[C@]2(OC)CC1=O`, the “activity change, negative = inhibition” value is -6.88% [at 33.1 µM].

For `CC(C)=C/C=C\[C@H](C)[C@H]1CC[C@]2(C)C[C@@H]3C(C)=CC(=O)C3/C(CO)=C\C[C@@H]12` (stereo not given in full), the “activity change, negative = inhibition” value is -14% [at 33.1 µM].

Take `CC(C)C[C@H](CC(=O)NO)C(=O)N[C@H](C(=O)N[C@@H](C)C(=O)NCCN)C(C)(C)C`: the activity change, negative = inhibition was -11.4% [at 10.7 µM].

Regarding `C=C1CC[C@@H]2[C@](C)(CO[C@@H]3O[C@H](CO)[C@@H](O)[C@H](O)[C@H]3O)[C@H](O)CC[C@@]2(C)[C@@H]1C/C=C1/C(=O)OC[C@H]1O`, the “activity change, negative = inhibition” value was 4.88% [at 33.1 µM].

Regarding `COC(=O)C[C@H]1[C@]2(C)C3=C(C)[C@H](c4ccoc4)C[C@H]3O[C@@H]2[C@H](OC(C)=O)C2[C@](C)(C(=O)OC)C=CC(=O)[C@@]21C` (stereo not given in full), the “activity change, negative = inhibition” value was -27% [at 33.1 µM].

For `C[C@@H]1C[C@@H]2O[C@H]2/C=C\C=C\C(=O)Cc2c(Cl)c(O)cc(O)c2C(=O)O1`, the “activity change, negative = inhibition” value was -15.4% [at 33.1 µM].

On to `CC1(C)CC[C@@]2(C(=O)O[C@@H]3O[C@H](CO)[C@@H](O)[C@H](O)[C@H]3O)C(C1)C1=CCC3[C@@]4(C)CC[C@@H](O[C@@H]5O[C@H](C(=O)O)[C@@H](O[C@@H]6OC[C@@H](O)[C@H](O)[C@H]6O)[C@H](O[C@@H]6OC[C@](O)(CO)[C@H]6O)[C@H]5O)C(C)(C)C4CC[C@@]3(C)[C@]1(C)C[C@H]2O` (stereo not given in full), for which the “activity change, negative = inhibition” value is -12.1% [at 15.1 µM].

Consider `C/C=C/C1=CC2=C(CO1)C(=O)C(C)(O)C(OC(=O)c1c(C)cc(OC)cc1O)C2` (stereo not given), for which the “activity change, negative = inhibition” value was -4.67% [at 33.1 µM].

For the molecule `CC(C)(O)/C=C/CC(C)(O)C1C(O)CC2(C)C3CCC4C(C)(C)C(=O)CCC4(C)C3CCC12C` (stereo not given), the “activity change, negative = inhibition” value was -18.4% [at 33.1 µM].

As to `CN1c2ccccc2C(=O)N2CCC3c4ccccc4NC3C21` (stereo not given), the “outcome” value was “inactive [at 33.1 µM]”.

In the case of `C=C1C(=O)OC2/C=C(\CO)CC/C=C(\C=O)CC(OC(=O)CC(C)C)C12` (stereo not given), the “activity change, negative = inhibition” value was 7.51% [at 33.1 µM].

In the case of `C/C=C(/COC(=O)/C(C)=C/C)C(=O)OC(CC)c1ccc(OC)c(OC)c1` (stereo not given), the “activity change, negative = inhibition” value is -10% [at 33.1 µM].

Regarding `CC(=O)CCC1=C(C)C(O[C@@H]2O[C@H](CO)[C@@H](O)[C@H](O)[C@H]2O)C(O)CC1(C)C` (stereo not given in full), the “activity change, negative = inhibition” value was 1.44% [at 33.1 µM].

Regarding `CC(C)c1ccc2c(c1)C(=O)CC1[C@@](C)(C(=O)O)CCC[C@]21C` (stereo not given in full), the “outcome” value was “inactive [at 33.1 µM]”.

Turning to `Cc1cc(N2CCN([C@@H]3CN[C@H](C(=O)N4CCSC4)C3)CC2)n(-c2ccccc2)n1`, the “activity change, negative = inhibition” value is -17.4%.

In the case of `O=C(Nc1ccn[nH]1)c1c(F)cccc1F`, the molecule was called inactive.

For `CC1(C)CCC[C@@]2(C)C1[C@H](OC(=O)/C=C/C=C/C(=O)O)C=C1COC(=O)[C@@]12O` (stereo not given in full), the “activity change, negative = inhibition” value was -1.9% [at 33.1 µM].

As for `C=C(C(=O)O)[C@@H]1CC[C@@]2(C)CC[C@H](O)[C@@]2(C(C)=O)C1`, the “activity change, negative = inhibition” value was 0.306%.

As to `OC[C@H]1O[C@@H](OC(CCCCc2ccc(O)cc2)CCc2ccc(O)cc2)[C@H](O)[C@@H](O)[C@@H]1O` (stereo not given in full), the “outcome” value is “inactive [at 33.1 µM]”.

As for `CC(C)S(=O)(=O)N[C@H]1CCOC[C@@H]1c1ccc(-c2ccc(C#N)s2)cc1`, the “activity change, negative = inhibition” value is 19%.

For `CC12CCC(=O)C=C1C(O)CC1C2C(O)CC2(C)C1CC[C@]2(O)C(=O)CO` (stereo not given in full), the “activity change, negative = inhibition” value was 17.1% [at 15.1 µM].

Turning to `C[C@@H]1O[C@@H](O[C@H]2[C@H](OC(=O)[C@]34CCC(C)(C)C[C@H]3C3=CCC5[C@@]6(C)C[C@H](O)[C@H](O[C@@H]7O[C@H](CO)[C@@H](O)[C@H](O)[C@H]7O)[C@@](C)(CO)C6[C@H](O)C[C@@]5(C)[C@]3(C)C[C@H]4O)OC[C@H](O)[C@@H]2O)[C@H](O)[C@H](O)[C@H]1O[C@@H]1OC[C@@H](O)[C@H](O[C@H]2OC[C@](O)(CO)[C@H]2O)[C@H]1O` (stereo not given in full), the activity change, negative = inhibition is 18.3% [at 10.7 µM].

Consider `C[C@@H](O)[C@H](NC(=O)c1ccc(C#Cc2ccc(CN3CCOCC3)cc2)cc1)C(=O)NO`, for which the “activity change, negative = inhibition” value is 16%.

Regarding `C=C1C(OC(=O)/C(C)=C\C)[C@@]23CCC4[C@@](C)(CCC[C@@]4(C)C(=O)O)C2CC[C@H]1C3OC(C)=O` (stereo not given in full), the “activity change, negative = inhibition” value is -11.9% [at 33.1 µM].
